Consider 16 compounds from PMC5540273 (PLoS ONE, 2017).

Some test systems named below: DAPK1; DAPK2; DAPK3; DDR1; DDR2.
Holding throughout (details): concentration: 1 μM, replicates: in singlicate; n = 1
For a further assay, the system named is T1, DCAMKL1.
T1 construct: gene DCLK1

Another assay has as its system T2, DCAMKL2.
T2 construct: gene DCLK2

For a further assay, the system named is T3, DCAMKL3.
T3 construct: gene DCLK3

The next assay has as its system T4, DLK.
T4 construct: gene MAP3K12

The next assay deals with T5, DMPK2.
T5 construct: gene CDC42BPG
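Note: KINOMEscan kinase panel screen.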

Take `Cc1cccc(Cn2ccn3c(=O)cc(N4CCOCC4)nc23)c1` [GSK2297542]: the “%Inh” value in the assay on DAPK1 amounted to 9%; with DAPK2, 5%; in the assay on DAPK3 it was 0%; in the assay with DCAMKL1, 21%; in the assay with DCAMKL2 it was 14%; in the assay with DCAMKL3 it was 28%. Also, the “%Inh” value in the assay on DDR1 worked out at 0%; in the assay on DDR2, 6%; with DLK, 49%; with DMPK2, 16%.

As for `Cc1cn2c(=O)cc(N3CCOCC3)nc2n1Cc1cccc(Cl)c1Cl` [GSK2334006], the “%Inh” value with DAPK1 came out at 13%; in the assay on DAPK2, 19%; with DAPK3 it was 22%; with DCAMKL1, 0%; with DCAMKL2, 0%; in the assay on DCAMKL3, 0%. Moreover, the “%Inh” value with DDR1 was determined as 30%; with DDR2 it was 14%; in the assay on DLK it was 21%; with DMPK2, 15%.

Take `Cc1ccc(C(=O)NCC(N)=O)cc1-n1c(C)cc(OCc2ccc(F)cc2F)c(Br)c1=O`: the “%Inh” value with DAPK1 came out at 0%; with DAPK2 it was 0%; in the assay on DAPK3 it was 15%; in the assay on DCAMKL1, 3%; in the assay on DCAMKL2 it was 17%; with DCAMKL3 it was 19%. Also, the “%Inh” value with DDR1 is on record as 15%; in the assay on DDR2, 3%; in the assay on DLK, 0%; in the assay on DMPK2, 0%.

In the case of `COc1ccc(Nc2ncc(C#N)c(Nc3ccccc3C(N)=O)n2)cc1N1CCN(C)CC1.Cl` [GSK1558669], the “%Inh” value worked out at 97.8% in the assay with DAPK1; 98.5% with DAPK2; 99.2% with DAPK3; 97.4% in the assay with DCAMKL1; 100% in the assay with DCAMKL2; 99.6% in the assay with DCAMKL3. Also, the “%Inh” value in the assay on DDR1 is recorded as 100%; in the assay on DDR2 it was 94.2%; in the assay with DLK it was 97.8%; in the assay with DMPK2, 89%.

Regarding `Cl.Oc1cccc(Nc2ccnc3cc(-c4ccncc4)ccc23)c1` [GW494601], the “%Inh” value in the assay on DAPK1 was determined as 5%; with DAPK2, 3%; with DAPK3, 15%; with DCAMKL1 it was 4%; with DCAMKL2, 0%; with DCAMKL3, 8%. In addition, the “%Inh” value worked out at 68% with DDR1, 82% in the assay with DDR2, 54% in the assay on DLK and 0% in the assay on DMPK2.

`CN(C(=O)c1ccc(-c2cc(-c3c[nH]nc3-c3ccccn3)ccn2)cc1)C1CCOCC1` [GW810083]: the “%Inh” value with DAPK1 was 11%; in the assay on DAPK2, 2%; in the assay with DAPK3 it was 0%; in the assay on DCAMKL1 it was 0%; with DCAMKL2 it was 0%; in the assay with DCAMKL3, 19%. For the same compound, the “%Inh” value is 0% in the assay on DDR1, 36% in the assay on DDR2, 14% with DLK and 0% in the assay on DMPK2.

`O=C1NC(=O)C(N2CCc3ccccc32)=C1c1cccc(Cl)c1` [SB-408010]: the “%Inh” value with DAPK1 is listed as 5%; in the assay on DAPK2, 0%; in the assay with DAPK3 it was 0%; in the assay with DCAMKL1, 0%; in the assay on DCAMKL2, 21%; in the assay on DCAMKL3 it was 21%. Further, the “%Inh” value in the assay with DDR1, in the assay on DDR2, in the assay on DLK and in the assay on DMPK2 was 0% throughout.

For `O=C(c1ccc(-c2cc(-c3c[nH]nc3-c3ccccn3)ccn2)cc1)N1CCOCC1` [GW812171], the “%Inh” value was 0% with DAPK1; 0% in the assay on DAPK2; 11% in the assay on DAPK3; 30% with DCAMKL1; 0% in the assay with DCAMKL2; 0% with DCAMKL3. Moreover, the “%Inh” value with DDR1 came out at 0%; in the assay with DDR2, 30%; with DLK, 0%; in the assay on DMPK2 it was 0%.

As for `Nc1nccc(-c2c(-c3ccc(F)cc3)ncn2C2CCN(CC(F)(F)F)CC2)n1` [SB-236560], the “%Inh” value is listed as 20% in the assay with DAPK1; 0% in the assay with DAPK2; 0% with DAPK3; 0% in the assay with DCAMKL1; 0% in the assay with DCAMKL2; 18% in the assay with DCAMKL3. Also, the “%Inh” value in the assay with DDR1 is reported as 90.8%; with DDR2, 76%; with DLK, 17%; in the assay with DMPK2 it was 12%.

In the case of `CN1c2ccc(NCc3ccc(F)cc3)cc2-c2c(cnn2C)S1(=O)=O`, the “%Inh” value stood at 3% in the assay on DAPK1; 12% in the assay on DAPK2; 15% in the assay on DAPK3; 16% with DCAMKL1; 25% with DCAMKL2; 9% with DCAMKL3. Also, the “%Inh” value with DDR1 came out at 0%; in the assay with DDR2, 31%; in the assay on DLK, 0%; in the assay with DMPK2, 0%.

Turning to `COc1cc2c(cc1OC[C@@H](O)CO)ncc1c3ccc(C#N)cc3[nH]c21`, the “%Inh” value in the assay with DAPK1 is given as 6%; in the assay with DAPK2 it was 6%; with DAPK3 it was 13%; with DCAMKL1, 0%; in the assay on DCAMKL2, 0%; in the assay with DCAMKL3, 34%. The “%Inh” value amounted to 0% with DDR1, 0% in the assay with DDR2, 65% in the assay with DLK and 0% with DMPK2.

`N#Cc1c(N2CCOCC2)sc(-c2ccn[nH]2)c1-c1ccc(Cl)cc1`: the “%Inh” value in the assay on DAPK1 came to 3%; in the assay on DAPK2, 0%; with DAPK3 it was 0%; with DCAMKL1 it was 7%; with DCAMKL2, 11%; in the assay with DCAMKL3, 0%. In addition, the “%Inh” value is 15% in the assay on DDR1, 6% in the assay on DDR2, 19% in the assay on DLK and 2% in the assay on DMPK2.

Regarding `CCc1ccnc(/C=C/c2n[nH]c3cc(Sc4ccccc4C(=O)NC)ccc23)c1`, the “%Inh” value amounted to 17% in the assay with DAPK1; 0% with DAPK2; 0% with DAPK3; 0% in the assay on DCAMKL1; 0% in the assay on DCAMKL2; 8% in the assay with DCAMKL3. Further, the “%Inh” value is on record as 0% with DDR1, 13% in the assay on DDR2, 30% in the assay with DLK and 0% with DMPK2.

With `NS(=O)(=O)CCc1cccc(Nc2nccc(-c3c(-c4cccc(NC(=O)c5c(F)cccc5F)c4)nn4ccccc34)n2)c1` [GSK336735], the “%Inh” value with DAPK1 is listed as 0%; in the assay on DAPK2, 0%; in the assay on DAPK3, 0%; with DCAMKL1, 13%; in the assay with DCAMKL2, 23%; in the assay with DCAMKL3 it was 15%. Besides, the “%Inh” value with DDR1 came out at 100%; in the assay on DDR2, 94.9%; in the assay on DLK it was 59%; with DMPK2, 100%.

In the case of `NCC(NC(=O)c1cc(-c2cn[nH]c2)c(-c2ccnc3[nH]ccc23)s1)c1ccccc1.O=C(O)C(F)(F)F.O=C(O)C(F)(F)F` (stereo not shown) [GSK1325775], the “%Inh” value in the assay on DAPK1 amounted to 71%; in the assay with DAPK2, 37%; with DAPK3, 87%; in the assay with DCAMKL1, 6%; with DCAMKL2 it was 0%; in the assay with DCAMKL3 it was 0%. Moreover, the “%Inh” value was 0% with DDR1, 43% in the assay on DDR2, 37% in the assay on DLK and 89% with DMPK2.

For the compound `CC(C)(C)n1cnc2c(N)ncnc21` [SKF-97359], the “%Inh” value is listed as 78% with DAPK1; 19% in the assay on DAPK2; 0% in the assay with DAPK3; 0% in the assay on DCAMKL1; 0% in the assay with DCAMKL2; 11% with DCAMKL3. In addition, the “%Inh” value stood at 0% in the assay with DDR1, 0% in the assay with DDR2, 31% in the assay with DLK and 0% in the assay on DMPK2.
